INHIBITION data for 71 compounds are collected here from ChEMBL document CHEMBL4513216, “Probing the Open Global Health Chemical Diversity Library for Multistage-Active Starting Points for Next-Generation Antimalarials” (ACS Infect Dis, 2020).

The whole screen tested about 69,000 compounds, of which about 8,600 (12%) showed an effect of 50% or more. What follows is part of a selection rich in strong results, with near analogues and random picks from the rest.

The experiment deals with Plasmodium berghei. In words: Screen against P. berghei liver stage (PbLuc), transformed with Luciferase, at 10uM. The format is functional, HepG2. Conditions: tested at 10 uM.
On to `CCOCc1ccccc1NC(=O)NC1CCN(c2ccccc2)C1` (stereo unspecified), for which the INHIBITION is recorded as 36.2%.

Turning to `CCc1ccc2nc(NCCCN(CCO)CCO)cc(C)c2c1`, the INHIBITION was 42%. Turning to `O=C(COc1cccc2c1CCC2=O)NCCSc1ccccc1`, the INHIBITION is given as -66.3%. Consider `Cn1c(C2CCCN2C(=O)CN2CCCC2=O)nc2ccccc21` (stereo unspecified), for which the INHIBITION was 24.7%. For `Cc1cccc(C(=O)N2CCCC[C@]3(C)NC(=O)CCC[C@H]23)n1`, the INHIBITION is 31.6%. For `Cc1nonc1CN1CC[C@@](O)(C2CCOCC2)[C@H](C)C1`, the INHIBITION is reported as 47.7%. The value for `O=S(=O)(C1CC1)N1CCC[C@]2(C[C@@H](Oc3ccccn3)CO2)C1` was -49.7%. Consider `COCCN1CCc2c(CNC(=O)c3nccn3C)cncc2C1`, for which the INHIBITION turned out to be 43.9%. For `CS(=O)(=O)CCN1CCc2c(ncn2C2CC2)C1`, the INHIBITION worked out at -2.43%.

Regarding `COc1ccc(C)cc1C(=O)N1C[C@@H](CN(C)CCO)[C@@H](CO)C1`, the INHIBITION amounted to 56.9%.

Consider `CCn1cc(C(=O)N2CCOCC2)cn1`, for which the INHIBITION is reported as -60.9%. The value for `CC(C)CCn1[nH]c(CNc2ccc(Cl)cc2)nc1=O` was 40%; that for `Cc1nc(CN2CCN(Cc3ccoc3)Cc3cccnc32)cs1` was 21.6%.

Regarding `COCc1nc(C(=O)NS(=O)(=O)c2ccc(OC)c(C)c2)cs1`, the INHIBITION came out at 52.6%. In the case of `Cc1cnc(CN2CCCC2c2noc(C(C)C)n2)cn1` (stereo unspecified), the INHIBITION was 9.54%. Regarding `CCCN(Cc1cccnc1)C1CC(C)(C)NC(C)(C)C1`, the INHIBITION is reported as 10%. The value for `CCCC(=O)N1CCCCC1c1nccc(C)n1` (stereo unspecified) was 20.8%; that for `CCSCCC(=O)Nc1ncn(Cc2ccccc2)n1` was 42%; that for `Cc1oncc1C(=O)N1C[C@H]2CCCC(N(C)Cc3cccs3)[C@H]2C1` (stereo partly specified) was 21.6%.

With `CC(NC(=O)c1cccc[n+]1[O-])c1ccc2c(c1)CCC(=O)N2` (stereo unspecified), the INHIBITION was found to be 62.6%.

For `c1ccc(OC2C[C@@H]3CN(Cc4cnccn4)C[C@@H]3C2)cc1` (stereo partly specified), the INHIBITION is reported as -15.3%. Consider `CCC(=O)N1CCN(C(=O)Nc2ccc(Cl)cc2)[C@H]2CS(=O)(=O)C[C@H]21`, for which the INHIBITION worked out at 61%.

`COc1ccc(CN2CCc3nc4ccsc4c(=O)n3CC2)c(C)c1C`: the INHIBITION came out at 92.9%.

For `CCOCc1nnc2n1CCN(Cc1c(C)noc1C)CC2`, the INHIBITION is 30.3%.

With `O=C(Cc1csc(-c2cccc(Cl)c2)n1)NCc1cccc(C(=O)O)c1`, the INHIBITION is given as 34.5%. The value for `CCc1cc(CN(C)C(=O)c2cnn[nH]2)on1` was -47.9%; that for `CNc1snc(C)c1C(=O)N1CCCC(n2cc(C)cn2)C1` (stereo unspecified) was 58.5%; that for `O=C(O)c1ccc(=O)n(CC(c2ccc(Cl)cc2)N2CCCCCC2)c1` (stereo unspecified) was 10.8%. As for `Cc1cc(CN[C@H](C(N)=O)[C@@H](C)O)c(C)s1`, the figure is 38.7%. `CC(C)n1cnc2c(-c3cccnc3)nc(C3CCNCC3)cc21`: the INHIBITION amounted to 55.7%. Turning to `O=c1cc(N2CCCCC2)cnn1Cc1noc(C2CCCO2)n1` (stereo unspecified), the INHIBITION was determined as -27.1%. In the case of `Cc1nc(C2CCNCC2)cc(N(C)Cc2cc3cc(F)ccc3[nH]2)n1`, the INHIBITION came out at 33.5%. For `Cc1nc[nH]c1-c1nccn1-c1ccc(C(N)=O)c(N2CCCC2)c1`, the INHIBITION was 50.5%. As for `CNC(=O)CCc1cc(C2CCCN2S(C)(=O)=O)nc(C)n1` (stereo unspecified), the INHIBITION is on record as 6.33%. For the compound `O=C(O)CCc1cc2n(n1)CCN(Cc1ccc3[nH]ccc3c1)C2`, the INHIBITION amounted to -15.7%. With `Cc1noc([C@]23COC[C@H]2CN(C(=O)COC2CCCC2)C3)n1`, the INHIBITION is -5.89%. As for `CNc1nc(C2CCCN(C(=O)C(C)(C)OC)C2)nc2c1CN(C)CC2` (stereo unspecified), the figure is -12.9%.

`Cc1cc(N2CCC(O)(CN(C)C)C2)c2cc3c(cc2n1)OCO3` (stereo unspecified): the INHIBITION turned out to be -7.02%. For `CCc1nnsc1C(=O)N1CCCC(c2nc3ccccc3[nH]2)C1` (stereo unspecified), the INHIBITION is 26.9%.

Take `CC1(C)CN(c2cc(C3CC3)ncn2)C[C@]1(C)O`: the INHIBITION is given as -1.04%. Turning to `CC(C)(C)c1nc(NS(=O)(=O)c2ccccc2F)no1`, the INHIBITION was 82.2%. Turning to `CC(Nc1ccc(F)cc1)c1nnnn1-c1ccccc1` (stereo unspecified), the INHIBITION is listed as 81.7%. As for `COCC(=O)N1C[C@H]2CNC[C@@]2(C(=O)NCc2nc(C)cc(C)n2)C1`, the figure is 1.45%. The value for `Cc1cc(C(=O)N2CCc3nnc(N)cc3C2)c(C)n1C1CC1` was -15.8%; that for `Cc1nc(-c2ccc(F)c(F)c2)cc(C2CCNCC2)n1` was -2.09%; that for `COc1cc(OC)cc(C2(O)CCN(Cc3ncc(C)o3)CC2)c1` was 50.9%. Regarding `C[C@H](O)c1cnn(-c2ccccc2)c1`, the INHIBITION was -13.1%. As to `Cc1nc(N)cc(C2CCN2CCOc2ccccc2)n1` (stereo unspecified), the INHIBITION is -0.232%. The value for `CN1C(=O)C2(CCN(S(=O)(=O)C3CC3)CC2)c2ccccc21` was -3.51%; that for `C[C@H]1CN(Cc2cccc(F)c2)C[C@@]12CCN(CC(=O)N(C)C)C2=O` was 19.8%.

For `c1ccc(OCCNC2=NCCCN2)cc1`, the INHIBITION came out at 77.9%. With `Cc1ccc2c(c1)OC1(NC2=O)C(=O)N(C)c2ccccc21` (stereo unspecified), the INHIBITION was 31.6%. Turning to `CNC(=O)C1CCCCN1C(=O)Cc1csc(-c2ccc(C)o2)n1` (stereo unspecified), the INHIBITION came out at -7.72%.

Take `Cc1nc(CCNC(=O)NCc2cccc(N(C)C)n2)cs1`: the INHIBITION was -24.3%. The value for `CCS(=O)(=O)NC(CCSC)C(=O)Nc1cccc(C)c1C` (stereo unspecified) was 26.9%.

In the case of `CC(C)Oc1ncccc1CNC(=O)NC1CCOc2ccccc21` (stereo unspecified), the INHIBITION was found to be 42.9%. For `CN(Cc1cccs1)C(=O)CN1CCCC(Cn2cncn2)C1` (stereo unspecified), the INHIBITION is on record as -4.16%. The value for `Cn1cnc2c1CCN(Cc1noc(-c3ccccc3)n1)C2` was 43.7%; that for `CCOC(C)c1nc(CNc2cccc(Cl)c2OC)cs1` (stereo unspecified) was -3.08%; that for `CN(C)Cc1noc2c1CN(C(=O)c1ccncc1)CC2` was 39.4%. As for `Cc1nocc1C(=O)N1CCOC2(COCCN(C(C)C)C2)C1` (stereo unspecified), the figure is 20.6%; as for `Cc1cnn(CC2CN(CC(=O)Nc3c(C)nn(C)c3C)CCO2)c1` (stereo unspecified), 26.4%.

Consider `Cc1ccccc1C(=O)NCCCN1CCc2ccccc2C1`, for which the INHIBITION is recorded as 25.6%. The value for `Cc1cnn(CCNCC(=O)N2CCN(c3ccccn3)CC2)c1` was -0.613%; that for `Cn1nc(COc2cncnc2)c2c1CCN(Cc1ccccn1)C2` was 24.9%. Take `COCCN1CCC1c1cc(NC2CCCC2)nc(C)n1` (stereo unspecified): the INHIBITION is reported as 4.41%. Regarding `O=C(c1ccco1)N1C[C@H]2CCCN(Cc3ccoc3)[C@H]2C1`, the INHIBITION was found to be 44.3%. Take `O=C(Cn1ccc2ccc(Br)cc21)NCc1ccc(C(=O)O)cc1`: the INHIBITION is on record as -30.8%. For `O=C(Nc1cncc(Br)c1O)c1ccon1`, the INHIBITION turned out to be 83.2%. For `c1cc(CN2CCOCC3(CCN(C4CCOCC4)C3)C2)ccn1` (stereo unspecified), the INHIBITION is on record as 52.2%. Consider `CN(C)CCCNCCC(Cc1ccccc1)C1CCOC(C)(C)C1` (stereo unspecified), for which the INHIBITION amounted to 56.7%.
